We go through four molecules from PubChem BioAssay (EPA / NIEHS).

SMILES strings stand for the structures. Active and inactive are the calls of the source. How the source made its calls: active means hit-call score of the fitted dose curve at least 0.9, where 1 is the maximum; inactive means score below 0.9.

What all share (details): mRNA level, 48 h; actives raise or lower the signal
Read-out in experiment [1]: JUN Transcription Factor, JUN (gene 3725)
Description: LTEA_HepaRG_JUN: Life Technologies and Expression Analysis (LTEA) Assay for JUN Transcription Factor using HepaRG (AID 2283513). Put shortly: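 Read-out is JUN transcript level by TaqMan qRT-PCR, normalized to ACTB, GAPDH and POLR2A, after 48 h chemical treatment of HepaRG cells. Concentration-response spanned eight half-log points up to 100 uM in 0.5% DMSO.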

Read-out in experiment [2]: Lipase C (LIPC), LIPC (gene 3990)
In words: LTEA_HepaRG_LIPC: Life Technologies and Expression Analysis (LTEA) Assay for Lipase C (LIPC) using HepaRG (AID 2283514). In short, it runs like this: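 HepaRG, 48 h exposure, 8-pt half-log series from 100 uM in 0.5% DMSO, duplicates. Readout: LIPC mRNA by Fluidigm qRT-PCR, housekeeping-normalized (ACTB/GAPDH/POLR2A). Gain or loss fitted bidirectionally against DMSO baseline.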

Read-out in experiment [3]: MicroRNA 122 (MIR122), gene 406906
In words: LTEA_HepaRG_MIR122: Life Technologies and Expression Analysis (LTEA) Assay for MicroRNA 122 (MIR122) using HepaRG (AID 2283516). Further: the transcript read is the microRNA miR-122. In short, it runs like this:
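Human liver HepaRG cultures receive test chemicals for 48 h at eight half-log concentrations from 100 uM. Expression is quantified by qRT-PCR with ACTB/GAPDH/POLR2A normalization and fitted bidirectionally against 0.5% DMSO.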

Read-out in experiment [4]: matrix metalloproteinase-10 (MMP10), MMP10 (gene 4319)
Description: LTEA_HepaRG_MMP10: Life Technologies and Expression Analysis (LTEA) Assay for matrix metalloproteinase-10 (MMP10) using HepaRG (AID 2283517). In short, it runs like this:
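Transcript levels come from Fluidigm qRT-PCR normalized to three housekeeping genes, with curves fitted bidirectionally against 0.5% DMSO. Human HepaRG cells were dosed for 48 hours at concentrations up to 100 uM.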

Read-out in the next experiment: MYC, MYC (gene 4609)
In words: LTEA_HepaRG_MYC: Life Technologies and Expression Analysis (LTEA) Assay for MYC using HepaRG (AID 2283518). In short, it runs like this: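 Expression changes were scored by TaqMan qRT-PCR with ACTB, GAPDH and POLR2A normalization. Cultures in serum-free induction medium received duplicate 8-point concentration series, highest 100 uM, for 48 h; DMSO (0.5%) served as baseline.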

Read-out in experiment [5]: matrix metalloproteinase-3 (MMP3), MMP3 (gene 4314)
Description: LTEA_HepaRG_MMP3: Life Technologies and Expression Analysis (LTEA) Assay for matrix metalloproteinase-3 (MMP3) using HepaRG (AID 2283519). In short, it runs like this: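 qRT-PCR read-out of MMP3 mRNA (normalised to three housekeeping genes) in HepaRG liver cells after 48 h chemical exposure; 8-point half-log series, top 100 uM, 0.5% DMSO vehicle. Bidirectional curve fitting against DMSO baseline.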

Read-out in experiment [6]: Paternally Expressed 10 (PEG10), PEG10 (gene 23089)
Description: LTEA_HepaRG_PEG10: Life Technologies and Expression Analysis (LTEA) Assay for Paternally Expressed 10 (PEG10) using HepaRG (AID 2283520). Put shortly:
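Human HepaRG cultures are dosed for 48 h across an eight-point half-log series starting at 100 uM, with 0.5% DMSO as vehicle and baseline. Gain or loss of PEG10 transcript is measured by qRT-PCR and fitted in both directions.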

Read-out in experiment [7]: Nuclear factor NF-kappa-B p105 subunit (Homo sapiens) (UniProt P19838)
Description: LTEA_HepaRG_NFKB1: Life Technologies and Expression Analysis (LTEA) Assay for Nuclear Factor Kappa B Subunit 1 (NFKB1) using HepaRG (AID 2283521).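 Further: differentiated human HepaRG liver cells in serum-free induction medium.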 In short, it runs like this: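 NFKB1 transcript was measured by TaqMan qRT-PCR on Fluidigm arrays, normalised to three housekeeping genes and fitted in both directions against 0.5% DMSO. HepaRG cells were dosed in duplicate for 48 h in serum-free induction medium, eight half-log steps from 100 uM.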

Read-out in experiment [8]: Protein phosphatase 2A (PPP2R4), PTPA (gene 5524)
Description: LTEA_HepaRG_PPP2R4: Life Technologies and Expression Analysis (LTEA) Assay for Protein phosphatase 2A (PPP2R4) using HepaRG (AID 2283522). Put shortly:
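Cells were plated, cultured 48 h, switched to serum-free induction medium, then dosed for 48 h (8 points, max 100 uM, 0.5% DMSO). RNA was isolated and PPP2R4 expression measured by TaqMan qRT-PCR.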

Read-out in experiment [9]: solute carrier (SLC22A1), SLC22A1 (gene 6580)
Description: LTEA_HepaRG_SLC22A1: Life Technologies and Expression Analysis (LTEA) Assay for solute carrier (SLC22A1) using HepaRG (AID 2283524).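 On AC50: differentiated human HepaRG liver cells in serum-free induction medium.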 Put shortly:
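qRT-PCR readout (TaqMan, Fluidigm arrays) of SLC22A1 transcript, normalized to three housekeeping genes; bidirectional curve fit relative to 0.5% DMSO vehicle. Differentiated human HepaRG cells, 48 h chemical exposure, top concentration 100 uM, half-log steps, eight points.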

Read-out in experiment [10]: Pyruvate Dehydrogenase Kinase 4 (PDK4), PDK4 (gene 5166)
In words: LTEA_HepaRG_PDK4: Life Technologies and Expression Analysis (LTEA) Assay for Pyruvate Dehydrogenase Kinase 4 (PDK4) using HepaRG (AID 2283525). Put shortly: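 HepaRG (human liver line), 48 h chemical exposure, 8-pt half-log CRC top 100 uM, 0.5% DMSO vehicle, duplicates. Readout: TaqMan qRT-PCR of PDK4 mRNA, housekeeping-normalized; gain/loss fit relative to DMSO baseline.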

Read-out in experiment [11]: NAD(P)H dehydrogenase [quinone] 1 (NQO1), NQO1 (gene 1728)
In words: LTEA_HepaRG_NQO1: Life Technologies and Expression Analysis (LTEA) Assay for NAD(P)H dehydrogenase [quinone] 1 (NQO1) using HepaRG (AID 2283526). In short, it runs like this: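 Transcript induction or suppression is quantified by qRT-PCR in human HepaRG liver cells dosed for 48 hours. Eight half-log concentrations topping at 100 uM are used, with 0.5% DMSO as vehicle and baseline.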

Read-out in experiment [12]: Nuclear factor erythroid 2-related factor 2 (Homo sapiens) (UniProt Q16236)
Description: LTEA_HepaRG_NFE2L2: Life Technologies and Expression Analysis (LTEA) Assay for Nuclear factor erythroid 2-related factor 2 (NFE2L2) Transcription Factor using HepaRG (AID 2283527). In short, it runs like this:
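HepaRG, 48 h dosing, 8-pt half-log series from 100 uM in 0.5% DMSO, duplicates. Read-out: NFE2L2 mRNA by qRT-PCR (ACTB/GAPDH/POLR2A normalization). Bidirectional curve fit vs DMSO baseline.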

Read-out in experiment [13]: succinate dehydrogenase complex iron sulfur subunit B (SDHB), SDHB (gene 6390)
Description: LTEA_HepaRG_SDHB: Life Technologies and Expression Analysis (LTEA) Assay for succinate dehydrogenase complex iron sulfur subunit B (SDHB) using HepaRG (AID 2283528). In short, it runs like this: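 SDHB transcript level read by TaqMan qRT-PCR, housekeeping-normalised (ACTB, GAPDH, POLR2A), after 48 h chemical treatment of plated HepaRG cells; eight concentrations top 100 uM, half-log steps, 0.5% DMSO, duplicates; fitted both directions against DMSO.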

Read-out in experiment [14]: Signal transducer and activator of transcription 3 (Homo sapiens) (UniProt P40763)
Description: LTEA_HepaRG_STAT3: Life Technologies and Expression Analysis (LTEA) Assay for Signal transducer and activator of transcription (STAT3) using HepaRG (AID 2283529). Put shortly:
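HepaRG, 48 h exposure, 8-pt half-log series (top 100 uM), 0.5% DMSO vehicle, duplicates. Readout: STAT3 transcript by Fluidigm qRT-PCR, housekeeping-normalized; bidirectional fit vs DMSO baseline.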

Read-out in experiment [15]: sulfotransferase 2A1 (SULT2A1), SULT2A1 (gene 6822)
Description: LTEA_HepaRG_SULT2A1: Life Technologies and Expression Analysis (LTEA) Assay for sulfotransferase 2A1 (SULT2A1) using HepaRG (AID 2283531). In short, it runs like this: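 Gene-expression endpoint in a human liver cell line: SULT2A1 mRNA change after 48 h chemical treatment, curves fitted in both directions relative to 0.5% DMSO vehicle. Concentrations spanned eight half-log steps from 100 uM.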

Read-out in experiment [16]: Transforming Growth Factor (TGFA), TGFA (gene 7039)
In words: LTEA_HepaRG_TGFA: Life Technologies and Expression Analysis (LTEA) Assay for Transforming Growth Factor (TGFA) using HepaRG (AID 2283532). In short, it runs like this: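 qRT-PCR read-out of TGFA transcript, normalized to three housekeeping genes, fitted bidirectionally against 0.5% DMSO baseline. Human HepaRG cultures received chemicals for 48 h at eight half-log concentrations, top 100 uM.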

Read-out in experiment [17]: solute carrier (SLCO1B1), SLCO1B1 (gene 10599)
In words: LTEA_HepaRG_SLCO1B1: Life Technologies and Expression Analysis (LTEA) Assay for solute carrier (SLCO1B1) using HepaRG (AID 2283530). Put shortly:
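Human HepaRG cultures treated for 48 h with an eight-concentration half-log series topping at 100 uM; SLCO1B1 measured by qRT-PCR and fitted bidirectionally relative to DMSO.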

Read-out in experiment [18]: Lipoprotein lipase (LPL), LPL (gene 4023)
Description: LTEA_HepaRG_LPL: Life Technologies and Expression Analysis (LTEA) Assay for Lipoprotein lipase (LPL) using HepaRG (AID 2283515). Put shortly: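 HepaRG, 48 h exposure, 8-pt half-log dilutions from 100 uM, 0.5% DMSO vehicle, duplicates; qRT-PCR (Fluidigm array) of LPL mRNA vs housekeeping genes; bidirectional curve fit relative to DMSO baseline.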

Read-out in experiment [19]: Phosphatase and tensin (PTEN), PTEN (gene 5728)
Description: LTEA_HepaRG_PTEN: Life Technologies and Expression Analysis (LTEA) Assay for Phosphatase and tensin (PTEN) using HepaRG (AID 2283523). In short, it runs like this: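 HepaRG, 48 h exposure, 8-pt half-log series from 100 uM top, 0.5% DMSO vehicle, duplicates. Readout: Fluidigm qRT-PCR of PTEN transcript; housekeeping normalization (ACTB, GAPDH, POLR2A). Gain or loss fitted relative to DMSO baseline.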

Nuclear factor erythroid 2-related factor 2 (Homo sapiens), sequence (Q16236 whole entry, looked up): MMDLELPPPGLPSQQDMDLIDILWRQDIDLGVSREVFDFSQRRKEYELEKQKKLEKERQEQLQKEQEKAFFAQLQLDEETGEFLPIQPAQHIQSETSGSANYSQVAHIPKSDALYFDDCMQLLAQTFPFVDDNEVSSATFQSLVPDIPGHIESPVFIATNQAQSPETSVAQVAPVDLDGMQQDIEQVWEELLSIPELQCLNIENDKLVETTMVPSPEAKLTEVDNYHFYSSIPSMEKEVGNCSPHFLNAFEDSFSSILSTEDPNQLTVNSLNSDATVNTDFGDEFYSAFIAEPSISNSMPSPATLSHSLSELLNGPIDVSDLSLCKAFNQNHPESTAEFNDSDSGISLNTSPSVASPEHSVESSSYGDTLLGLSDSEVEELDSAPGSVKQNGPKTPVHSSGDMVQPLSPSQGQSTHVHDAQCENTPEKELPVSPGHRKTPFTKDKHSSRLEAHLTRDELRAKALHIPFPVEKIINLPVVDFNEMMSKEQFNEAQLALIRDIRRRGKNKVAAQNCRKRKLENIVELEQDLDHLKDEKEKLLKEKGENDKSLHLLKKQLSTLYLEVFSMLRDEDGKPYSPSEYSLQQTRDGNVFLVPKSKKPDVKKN
Nuclear factor NF-kappa-B p105 subunit (Homo sapiens), sequence (P19838 whole entry, looked up): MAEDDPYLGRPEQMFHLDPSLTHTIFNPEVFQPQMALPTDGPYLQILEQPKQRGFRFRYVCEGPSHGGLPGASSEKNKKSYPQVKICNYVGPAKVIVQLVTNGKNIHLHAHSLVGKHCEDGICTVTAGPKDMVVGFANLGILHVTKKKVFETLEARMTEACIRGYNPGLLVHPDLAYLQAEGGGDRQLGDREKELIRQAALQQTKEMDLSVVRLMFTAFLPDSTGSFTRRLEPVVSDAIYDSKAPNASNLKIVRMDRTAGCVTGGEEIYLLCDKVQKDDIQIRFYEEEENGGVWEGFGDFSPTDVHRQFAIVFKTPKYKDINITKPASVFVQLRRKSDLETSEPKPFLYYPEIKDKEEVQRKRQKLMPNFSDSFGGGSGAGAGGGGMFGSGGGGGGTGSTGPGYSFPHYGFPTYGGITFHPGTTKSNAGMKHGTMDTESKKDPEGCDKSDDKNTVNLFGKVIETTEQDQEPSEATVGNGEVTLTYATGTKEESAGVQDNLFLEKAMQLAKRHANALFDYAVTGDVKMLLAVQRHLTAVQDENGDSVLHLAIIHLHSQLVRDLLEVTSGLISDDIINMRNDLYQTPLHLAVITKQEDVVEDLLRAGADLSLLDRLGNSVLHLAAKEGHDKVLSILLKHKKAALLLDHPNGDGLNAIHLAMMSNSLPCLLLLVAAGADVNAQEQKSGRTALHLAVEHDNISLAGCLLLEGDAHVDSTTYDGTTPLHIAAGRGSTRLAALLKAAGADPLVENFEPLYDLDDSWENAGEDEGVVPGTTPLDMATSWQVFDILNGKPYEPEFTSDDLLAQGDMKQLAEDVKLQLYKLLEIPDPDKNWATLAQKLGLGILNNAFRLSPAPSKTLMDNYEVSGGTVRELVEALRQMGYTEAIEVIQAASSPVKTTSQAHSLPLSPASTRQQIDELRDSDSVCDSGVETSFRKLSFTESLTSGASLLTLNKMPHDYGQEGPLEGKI
Signal transducer and activator of transcription 3 (Homo sapiens), sequence (P40763 whole entry, looked up): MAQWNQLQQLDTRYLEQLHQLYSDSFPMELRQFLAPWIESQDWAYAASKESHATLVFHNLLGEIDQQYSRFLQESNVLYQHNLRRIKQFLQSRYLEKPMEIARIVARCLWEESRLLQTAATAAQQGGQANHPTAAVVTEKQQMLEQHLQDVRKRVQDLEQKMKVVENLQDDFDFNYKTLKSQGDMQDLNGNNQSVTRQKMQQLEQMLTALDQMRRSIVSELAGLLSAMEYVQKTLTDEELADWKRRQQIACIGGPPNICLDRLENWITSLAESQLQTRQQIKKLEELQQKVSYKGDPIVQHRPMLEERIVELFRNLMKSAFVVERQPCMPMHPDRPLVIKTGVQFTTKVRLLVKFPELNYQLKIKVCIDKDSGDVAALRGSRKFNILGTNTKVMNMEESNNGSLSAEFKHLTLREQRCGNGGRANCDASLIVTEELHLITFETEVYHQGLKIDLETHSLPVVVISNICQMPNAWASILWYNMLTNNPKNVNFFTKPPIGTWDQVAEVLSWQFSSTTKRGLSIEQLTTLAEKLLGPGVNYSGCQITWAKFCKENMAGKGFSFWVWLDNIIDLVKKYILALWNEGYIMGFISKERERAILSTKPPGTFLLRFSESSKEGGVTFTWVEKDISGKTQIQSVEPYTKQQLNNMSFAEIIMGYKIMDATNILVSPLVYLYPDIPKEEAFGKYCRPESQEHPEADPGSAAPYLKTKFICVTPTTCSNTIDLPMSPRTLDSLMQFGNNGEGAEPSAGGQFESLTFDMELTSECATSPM

Regarding `Clc1ccccc1Cl`, the outcome was “inactive” in experiment [1]; “inactive” in experiment [2]; “inactive” in experiment [3]; “inactive” in experiment [4]; “inactive” in the experiment with MYC, MYC (gene 4609); “inactive” in experiment [5]. Moreover, the call in [6], in experiment [7], in experiment [8], in experiment [9], in experiment [10] and in experiment [11] was inactive. Besides, the result in experiment [12], in experiment [13], in experiment [14], in experiment [15] and in experiment [16] was inactive.

As to `C=CCc1ccc2c(c1)OCO2`, the outcome is “inactive” in experiment [1]; “inactive” in experiment [2]; “inactive” in experiment [3]; “inactive” in [4]; “inactive” in the experiment with MYC, MYC (gene 4609); “inactive” in experiment [5]. For the same molecule, the outcome in experiment [6], in experiment [7], in experiment [8], in experiment [10], in experiment [11] and in experiment [12] was inactive. Also, the result in experiment [13], in experiment [14], in experiment [17], in [15] and in experiment [16] was inactive.

Turning to `COc1cc(C=O)cc2c1[C@H](COC(N)=O)[C@]1(OC(C)=O)ON2C[C@H]2[C@@H]1N2C(C)=O`, the half-maximal activity concentration (AC50) in experiment [1] is 5000 nM (active); in experiment [18], 272 nM (active); in experiment [5], 1440 nM (active); in [9], 580 nM (active); in experiment [10], 95300 nM (active); in experiment [12] it was 93100 nM (active). The figures for the half-maximal activity concentration (AC50) in [13], in experiment [17] and in experiment [16] were 93400 nM (active), 733 nM (active) and 1460 nM (active), respectively. In addition, the outcome in experiment [2] was “inactive”; in experiment [3] it was “inactive”; in the experiment with MYC, MYC (gene 4609), “inactive”; in experiment [6], “inactive”; in experiment [8], “inactive”; in experiment [11], “inactive”. In addition, the call in [14] and in experiment [15] was inactive.

Turning to `CC(C)(OOC(C)(C)c1ccccc1)c1ccccc1`, the outcome in [1] is “inactive”; in experiment [2], “inactive”; in [3] it was “inactive”; in [4] it was “inactive”; with MYC, MYC (gene 4609), “inactive”; in [5], “inactive”. Moreover, the molecule was called inactive in experiment [6], in [7], in [8], in experiment [19], in experiment [10] and in experiment [11]. For the same molecule, the molecule was classed as inactive in [12], in experiment [13], in experiment [14], in experiment [15] and in [16].
